Compound activity deposited in PubChem by Pan Lab, Icahn School of Medicine at Mount Sinai.
RBX1-CUL1 inh – human ROC1-CUL1 E3 ligase inhibition; inhibition, % at 10 µM; 140,000 compounds, 0.6% hits; in vitro K48 di-Ub FRET, acceptor:donor ratio, 45 min; AID 1347404; in the data active = inhibition above about 25%
Target sequence (P62877 whole entry, looked up): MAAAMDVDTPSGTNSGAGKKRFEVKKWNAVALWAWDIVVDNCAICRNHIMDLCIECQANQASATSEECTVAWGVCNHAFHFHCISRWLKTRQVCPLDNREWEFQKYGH
Target sequence (Q13616 whole entry, looked up): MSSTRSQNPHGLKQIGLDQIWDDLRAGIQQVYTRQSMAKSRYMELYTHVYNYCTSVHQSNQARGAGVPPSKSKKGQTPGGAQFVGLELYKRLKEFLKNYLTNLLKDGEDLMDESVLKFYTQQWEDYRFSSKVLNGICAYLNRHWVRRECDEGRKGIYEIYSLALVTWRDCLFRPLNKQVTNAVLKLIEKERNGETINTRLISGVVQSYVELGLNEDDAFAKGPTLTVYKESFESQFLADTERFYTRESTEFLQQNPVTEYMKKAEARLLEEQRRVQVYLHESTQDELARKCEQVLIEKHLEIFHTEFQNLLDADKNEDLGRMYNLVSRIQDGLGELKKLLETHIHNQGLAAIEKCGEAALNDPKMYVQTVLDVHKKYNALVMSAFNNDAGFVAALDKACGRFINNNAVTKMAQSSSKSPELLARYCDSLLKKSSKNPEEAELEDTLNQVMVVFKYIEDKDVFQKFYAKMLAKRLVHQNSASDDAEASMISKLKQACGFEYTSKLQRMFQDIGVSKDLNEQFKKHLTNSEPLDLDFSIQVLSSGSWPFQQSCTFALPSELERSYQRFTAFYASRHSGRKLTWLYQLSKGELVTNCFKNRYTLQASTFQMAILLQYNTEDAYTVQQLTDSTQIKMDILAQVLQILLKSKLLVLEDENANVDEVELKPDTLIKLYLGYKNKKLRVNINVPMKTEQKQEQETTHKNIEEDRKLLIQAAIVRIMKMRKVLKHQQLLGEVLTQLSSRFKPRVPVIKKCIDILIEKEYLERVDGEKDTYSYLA
* = called active by the depositor. The sample as a whole holds a higher share of hits than the screen did.

SMILES	RBX1-CUL1 inh
O=C(NCc1cccnc1)NC1(C(F)(F)F)Oc2ccc(Cl)cc2O1 (stereo not given)	1
O=C1[C@@H]2CSC(c3ccc(Cl)cc3)N2C(=O)N1c1ccccc1 (stereo not given in full)	-9
Cc1cccc(N2CCN(C(=O)C3C4C=CC(C4)C3C(=O)O)CC2)c1C (stereo not given)	-6
OCCN1CCN(C(=S)Nc2ccc(Nc3ccccc3)cc2)CC1	-5
O=C(COc1ccc(Cl)cc1-c1ccno1)N/N=C\C1=C(Cl)c2cc(Cl)ccc2OC1	-8
CC(C)c1ccc(-c2c3c(nc4ncnn24)-c2ccccc2C3=O)cc1	-7
CC(C)C(=O)N1CCN(Cc2cccc(F)c2)CC1	-5
O=C(Nc1ccc(-c2nc3cc(NC(=O)c4ccc(Cl)cc4)ccc3o2)cc1)c1ccc(Cl)cc1	-2
Cc1sc2nc3c(C(=O)NC(C)C)cccn3c(=O)c2c1C	-2
O=[N+]([O-])c1ccccc1C=Nc1ccccc1Cl	-4
O=C(CN1C(=O)S/C(=C/c2ccc(O)c(Br)c2)C1=O)Nc1cccc2ccccc12	4
C=CCOc1ccc(/C=C2\C(=O)NC(=S)N(c3cccc(Cl)c3Cl)C2=O)cc1	-2
O=C(O)c1sccc1-c1ccsc1C(=O)O	-1
Cc1cc(C)cc(NC(=O)/C(C#N)=C/c2c(O)ccc3ccccc23)c1	2
CC1=NN(c2ccc(C)cc2)C(=O)/C1=C\c1ccc(OC(C)C)cc1	7
C[C@H](CCC(=O)O)[C@H]1CCC2C3CC[C@@H]4C[C@H](OC=O)CC[C@]4(C)C3CC[C@@]21C (stereo not given in full)	2
CC1=NC(=S)C(C#N)=C(C(F)(F)F)C1	-1
COCc1c(C(=O)N2CCOCC2)nnn1-c1ccc(C)cc1	-2
O=C1C(=O)c2c(C(=O)c3ccccc3)coc2C=C1Br	104*
C1=CC2c3c(ccc4ccccc34)NC(c3cccc4ccccc34)C2C1 (stereo not given)	-6
COC(=O)COc1ccc(Cl)cc1C(=O)OC	-4
O=C1NN(c2ccc(Br)cc2)C(=O)/C1=C\c1ccc(F)cc1	86*
Cc1ccc(NC(=O)CN2C(=O)S/C(=C\c3ccc(N4CCCC4)c(F)c3)C2=O)c(C)c1	-6
COc1ccc(-n2ncc(C(=O)N3CCN(c4cc(C)ccc4C)CC3)c2C2CCN(C(=O)OC(C)(C)C)CC2)cc1	-8
O=C(Nc1cccc(NC(=O)c2ccc([N+](=O)[O-])cc2[N+](=O)[O-])c1)c1ccc(Cl)cc1Cl	-3
SMILES	RBX1-CUL1 inh
O=S(=O)(c1ccccc1)c1nc(Cl)ns1	8
Cc1c(C(=O)/C=C/c2cccs2)oc2ccc(F)cc12	-6
CSc1ccc(/C=C/C(=O)c2ccc(NC(=O)C(C)C)cc2)cc1	1
CC(C)[C@@H]1CC[C@@H](C)C[C@H]1OC(=O)N[C@H](C)c1ccccc1	-8
O=c1ccc(=O)n(-c2ccccc2)[nH]1	5
Cc1ccc2occ(/C=N\NC(=O)COc3ccccc3-c3ccnn3-c3ccccc3)c(=O)c2c1	3
N#CC1=c2s/c(=C\c3ccc(-c4ccccc4)o3)c(=O)n2C(=N)C(C#N)C1c1ccc(-c2ccccc2)o1 (stereo not given)	56*
CCOc1ccccc1CNC(=O)c1cnc2sc(N(CC)CC)nn2c1=O	-6
Nc1c(C=C2C=C(Cl)C(=O)C(Cl)=C2)c(=O)nc2sc(C34CC5CC(CC(C5)C3)C4)nn12	76*
CC(=O)N1c2ccccc2C(=O)C1C (stereo not given)	-3
Oc1c(Cl)c(Cl)c2c(c1Cl)CC(O)O2 (stereo not given)	-3
Cc1cc(/C=C2\SC(=Nc3ccc(Cl)cc3)NC2=O)c(C)n1-c1cc(C(=O)O)cc(C(=O)O)c1	100*
CC(=O)C(C(C)=O)C1=C(Br)C(=O)C(=O)c2c(C(=O)c3ccccc3)coc21	12
Fc1ccc(CSc2ncnc3c2cnn3-c2ccccc2)cc1	-2
COc1ccc(-c2nc(SCC(=O)NCCc3ccccc3)n[nH]2)cc1	-8
CCN1CCN(CC(O)COc2cccc(CNC3CCC(O)CC3)c2)CC1 (stereo not given)	-3
COC(=O)c1c(C(=O)OC)c(C)n(C)c1C	-1
CCC(C)NC(=O)c1cnn2c1NC(c1ccc(OC)cc1)CC2C(F)(F)F (stereo not given)	2
CCN=C1CC=CC=C(C(=O)/C=C/c2ccccc2C)C1=O	73*
CCN=C1CC=C(Br)C=C(C(=O)/C=C/c2cc(OC)ccc2OC)C1=O	55*
Cc1ccc(C2=C/C(=C\c3c(Cl)cccc3Cl)C(=O)O2)cc1	2
CC(C)Nc1ccc(C(=O)NCCC2CCCCN2C)cn1 (stereo not given)	-5
CN(C)Cc1ccc(Sc2cccc(O)c2)cc1	6
CCOc1ccc(S(=O)(=O)N2CCOCC2)cc1	-7
O=C(Nc1ccccc1)Oc1c(Cl)cc2oc(=O)sc2c1Br	16
SMILES	RBX1-CUL1 inh
S=C1NCC(c2ccccc2)Oc2ccccc21 (stereo not given)	1
CC1=NN(c2ccccc2)C(=O)/C1=C/c1cc(C)n(-c2cccc(C(F)(F)F)c2)c1C	3
Cc1cccc(NC(=O)c2sc3nc(-c4ccccc4)cc(-c4ccc(Cl)cc4)c3c2N)c1	-2
COCCN1C(=O)C(Cc2ccc(-c3cccc(C(=O)O)c3)o2)=NC1=S	35*
CCOc1ccccc1CNc1ccc(O)cc1	46*
Cc1sc(CN(C)C)c2c1C(O)(C1CCN(C)CC1)c1ccccc1CS2 (stereo not given)	7
Cc1ccc(-c2cc(C(=O)NC3CCC(NC(=O)c4cc(-c5ccc(C)cc5C)nc5ccccc45)CC3)c3ccccc3n2)c(C)c1 (stereo not given)	-6
Oc1ccc(-c2cnc3ccccc3n2)cc1O	84*
CC(C)(C)CN1CCCC2(CCN(C(=O)c3cnccn3)C2)C1 (stereo not given)	-14
COc1cc(/C=C2\C(=O)NN(c3ccc(C)cc3)C2=O)cc(Br)c1O	12
Clc1ccc(-c2cnc3ccccc3n2)cc1	0
CCn1c(O)c(C=C2C(C)=Nc3ccccc32)c(=O)[nH]c1=S	-3
CC(=O)c1ccc(NC(=O)c2cc(C)nn2-c2ccccc2)cc1	-9
COc1cc(/C=C2\C(=O)NN(c3ccccc3)C2=O)cc(I)c1OCCCOc1ccc(Cl)cc1	0
Cc1ccc2nc(CCC(C)C3CCC4C5CC[C@@H]6CC(O)CC[C@]6(C)C5CC[C@]34C)[nH]c2c1 (stereo not given in full)	-1
COc1cccc(/C=C2\C(=O)N(c3ccccc3)N=C2C)c1OC	-11
CCN(CC)c1ccc(NC(=O)CN2CCN(CC(=O)Nc3ccccc3OC)CC2)cc1	-8
CCOc1cc(/C=C2\C(=O)NN(c3ccccc3)C2=O)cc(Br)c1OCc1c(Cl)cccc1Cl	28*
